Our source for the Kd values is PMC5540273 (PLoS ONE, 2017).

The structures appear in SMILES notation.
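Note: kd values determined as follow-up on hits from a single-replicate KINOMEscan panel screen.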

One test has as its system ROCK2.
On to `CSc1nn2c(=O)cc(N3CCOCC3)nc2n1Cc1cccc(C(F)(F)F)c1C` [GSK2363608], for which the Kd (usually the free concentration of one partner at which half of the binding sites on the other are occupied at equilibrium, for simple one-to-one binding) worked out at 82 nM.

`CC1=C(C(=O)Nc2cc3cn[nH]c3cc2F)C(c2ccc(C(F)(F)F)cc2)CC(=O)N1` (stereo not drawn) [GSK429286]: the Kd was 2.7 nM.

Compound `O=S(=O)(c1ccc(-c2ccnc3[nH]ccc23)cc1)N1CCCC1` [GSK846226] displayed a dissociation constant Kd of 350 nM.

Another test concerns T1, RSK4(Kin.Dom.2-C-terminal).
T1 construct: gene RPS6KA6
With `CS(=O)(=O)c1ccc(-c2c(-c3ncn[nH]3)sc(N3CCOCC3)c2C#N)cc1`, the Kd was above 10000 nM.

Take `Fc1cc(Cl)ccc1Nc1ccnc2cc(I)ccc12` [GW551191]: the affinity, expressed as Kd, was 730 nM.

Turning to `Fc1cc(Cl)ccc1Nc1ccnc2cc(-c3ccc(CN4CCCCC4)o3)ccc12` [GW560116], the Kd was 670 nM.

A further test concerns SLK.
Compound `Cc1ccccc1-n1cnc2c(N)ncnc21` [SKF-97510] had a dissociation constant (Kd) above 10000 nM.

In turn, `CN(C)CCN(C)C(=O)c1cc(-c2ccncc2)c(-c2ccc(Cl)c(O)c2)o1.Cl.Cl` [SB-710397] displayed an equilibrium dissociation constant (Kd) of 3600 nM.

Compound `COc1cc2ncn(-c3cc(OCC4CCCO4)c(C(N)=O)s3)c2cc1OC` (stereo not drawn) [GSK204607] returned a Kd above 10000 nM.
